The list is not random: actives were taken first. Their share in the collection is about 2.8%.
PP5 primary: blocks human protein phosphatase 5 activity; P53041; purified PP5c, OMFP substrate fluorescence; inhibition, % at 6.7 µM; actives 0.18% (n = 320,000); AID 1987;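 active = inhibition above the campaign's mean inhibition across all tested compounds plus 3 SD, cut at about 9.5% in these data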;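 note: 0% = DMSO only and 100% = 100 µM cantharidin control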
Target sequence (P53041 whole entry, looked up): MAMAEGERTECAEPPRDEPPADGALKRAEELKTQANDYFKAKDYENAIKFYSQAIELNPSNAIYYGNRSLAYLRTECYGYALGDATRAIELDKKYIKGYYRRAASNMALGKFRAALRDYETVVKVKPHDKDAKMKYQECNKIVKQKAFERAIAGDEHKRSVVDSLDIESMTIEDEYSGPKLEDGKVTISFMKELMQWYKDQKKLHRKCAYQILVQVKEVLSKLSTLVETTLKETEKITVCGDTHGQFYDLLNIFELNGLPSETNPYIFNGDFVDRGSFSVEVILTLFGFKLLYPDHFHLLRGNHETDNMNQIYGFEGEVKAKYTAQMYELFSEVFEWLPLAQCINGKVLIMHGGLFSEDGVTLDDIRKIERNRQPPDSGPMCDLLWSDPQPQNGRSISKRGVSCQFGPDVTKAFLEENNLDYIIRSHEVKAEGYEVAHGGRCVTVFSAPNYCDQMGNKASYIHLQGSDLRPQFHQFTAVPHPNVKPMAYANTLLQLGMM
PP1 counter: PP1-alpha (human) inhibition in PP5 counter-screen; P62136; purified PP1alpha, OMFP fluorescence; inhibition, % at 6.7 µM; actives 0.9% (n = 320,000);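 active = inhibition above the mean inhibition of all tested compounds plus 3 SD, computed separately for each screening campaign, cut at about 15% in these data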
Granule exo inh: lytic granule exocytosis inhibition. TALL-104 LAMP-1 surface exposure, flow cytometry; cells stimulated with thapsigargin and PMA. inhibition, % at 10 µM. actives 0.66% (n = 360,000);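 active = inhibition above about 55%, limit read from the data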
IDE inh: inhibits human insulin-degrading enzyme in HEK cells; P14735; FAbetaB cleavage, fluorescence polarization; inhibition, % at 5.59 µM; actives 0.41% (n = 320,000);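 active = percent inhibition above the average of all tested compounds plus 3 SD, set per screening campaign, cut at about 16% in these data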;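 note: IDE supplied by intact live HEK cells; FP after avidin binding of uncleaved biotin substrate so inhibition keeps polarization high; 0% = DMSO wells and 100% = 60 µM reference IDE inhibitor Ii1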
SKKanGAS inh: inhibitors of SKKanGAS S. pyogenes growth in kanamycin (SK-promoter or general growth effect); BacTiter-Glo, 6 h; inhibition, % at 7.5 µM; actives 1.3% (n = 300,000);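 active = mean replicate score, as percent of positive control median, at least 50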;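 note: strain carries kanamycin resistance gene driven by streptokinase promoter and grows in 40 µg/ml kanamycin; loss of luminescence reflects streptokinase promoter inhibition or plain growth inhibition; 0% = median of DMSO wells and 100% = positive control at its reference dose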
IDE cell activ: IDE (human) activation, cell-based; activation, % at 5.96 µM; actives 0.073% (n = 340,000); HEK cells, FAbeta-B cleavage, fluorescence polarization; 0% vehicle, 100% cell-free pure enzyme wells;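 active = activation above the mean of all tested compounds plus 3 SD, set per screening campaign, cut at about 17% in these data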
PP1 confirm: confirmation of human PP1 phosphatase inhibitors; shares compounds with PP1 counter; purified PP1alpha, OMFP substrate fluorescence; inhibition, % at 6.7 µM; actives 52% (n = 1,900); AID 2358;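 active = mean PP1 inhibition above a set limit taken from the earlier primary screen, cut at about 15% in these data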
PP5 inh counter: inhibits human PP5 phosphatase in PP1 counter-screen. AID 2360. actives 4% (n = 1,900). shares compounds with PP1 counter. purified PP5c, OMFP fluorescence. inhibition, % at 6.7 µM;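 active = mean PP5 inhibition over triplicate wells above about 9.5% taken from the earlier PP1 screen, limit read from the data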
* hit, by the source's call; . = no result shown.

SMILES | PP5 primary | PP1 counter | Granule exo inh | IDE inh | SKKanGAS inh | IDE cell activ | PP1 confirm | PP5 inh counter
CCc1nnc(NC(=O)CSc2sc3c(O)cc(=O)[nH]c3c2C#N)s1 | 0.3 | 18.1* | 1.6 | -0.5 | 12.3 | -0.7 | 3.1 | -3.0
C/C(N)=C(/C#N)C(=O)COC(=O)C1CCN(S(=O)(=O)c2cccs2)CC1 | . | . | -0.8 | -3.2 | . | 1.7 | . | .
CCc1nnc(NC(=O)c2ccc(S(=O)(=O)N(CC)Cc3ccccc3)cc2)o1 | -3.6 | 36.4* | -1.8 | 7.6 | 14.7 | 1.4 | 32.1* | -0.1
S=c1[nH]nc(-c2cc(-c3ccccc3)n[nH]2)n1/N=C/C=C/c1ccccc1 | 5.2 | 22.8* | -7.5 | -3.7 | 10.8 | 5.3 | 16.9* | 0.4
COc1ccc(C(NC(C)=O)c2ccc3cccnc3c2O)c(OC)c1 (stereo not given) | 5.2 | 1.4 | 7.1 | 6.7 | 11.7 | 2.7 | . | .
Cc1ccc(-c2nnc(SCC(=O)N/N=C/c3ccc(C)s3)n2-c2ccc(C)cc2)cc1 | 6.0 | 19.6* | 18.7 | 6.7 | 11.9 | -0.3 | 5.5 | -0.8
COc1cnc(-c2ccccn2)nc1Oc1cccc(Cl)c1 | 5.7 | 52.6* | -1.4 | 2.8 | -9.8 | 3.0 | 46.2* | -1.2
O=C(NN1C(=O)/C(=C/C=C/c2ccco2)SC1=S)c1ccccc1O | -0.5 | 32.5* | 3.4 | -3.5 | -8.5 | -1.3 | 13.6 | -3.0
O=C(OCC(=O)N1CCN(C(=O)c2ccco2)CC1)c1cc(-c2ccco2)nc2ccccc12 | 1.7 | 21.8* | 0.1 | 3.7 | -0.6 | -0.4 | 13.1 | -5.0
C[N+]1(C)CCCC(OC(=O)C(O)(c2ccccc2)c2ccccc2)C1 (stereo not given) | 3.2 | -3.5 | -0.2 | 4.8 | -3.0 | 2.0 | . | .
Cc1cc(C)n(-c2nc(Nc3ccccc3)nc(-n3nc(C)cc3C)n2)n1 | 2.2 | -1.8 | -1.9 | -4.8 | 40.1 | 1.5 | . | .
Cc1ccc(NC(=O)CN2C(=O)S/C(=C/c3ccc(-c4cccc(C(=O)O)c4)o3)C2=O)cc1 | . | . | 2.1 | . | . | 2.2 | . | .
Cc1nn(-c2ccccc2)c(C)c1-c1nnc(C(F)(F)F)o1 | -1.3 | -2.6 | -12.2 | -1.0 | 2.6 | -0.9 | . | .
O=C(COC(=O)c1ccc([N+](=O)[O-])cc1Cl)Nc1cccnc1Cl | -2.9 | -3.4 | 4.5 | 2.2 | -2.3 | -0.1 | . | .
COC(=O)N/N=C/c1cc(N=Nc2ccccc2Cl)ccc1O | -0.4 | 18.9* | 0.0 | -4.0 | 15.0 | 2.8 | 24.8* | 0.5
Cc1cccc(NS(=O)(=O)c2cn(C)c(=O)n(C)c2=O)c1C | -1.9 | 1.8 | 4.1 | -1.9 | -1.2 | 5.1 | . | .
CCOc1ccc(N2C(=O)c3cccnc3C2Nc2ccc(Cl)cc2)cc1 (stereo not given) | 3.4 | 4.6 | -3.2 | 2.5 | 2.0 | -2.1 | . | .
CC(C)(C)c1ccc(C(=O)Nc2ncn[nH]2)cc1 | -0.4 | 25.9* | -4.0 | -3.1 | -0.3 | -1.7 | 6.3 | -5.8
CCOc1ccc(C(=O)NCc2ccco2)cc1Cl | 0.2 | -0.5 | -11.4 | 1.0 | 4.0 | -2.1 | . | .
O=C(O)c1cc(-c2ccc(Cl)cc2)n(-c2cccc(Cl)c2)n1 | 0.8 | 50.3* | 8.3 | -2.6 | 0.7 | 5.3 | 48.7* | 1.1
O=C(Nc1ccc(N2CCCC2)cc1)c1cc(Br)ccc1Cl | 1.1 | 33.1* | -5.0 | 8.8 | 1.8 | 4.8 | 0.1 | -1.5
Nc1nc2ccccc2n1CCOc1ccc(Br)cc1 | 0.1 | 9.3 | 5.5 | -1.4 | -1.9 | -2.2 | . | .
Cc1nc(-c2ccccn2)nc(N(C)c2ccccc2)c1Cl | 1.3 | 27.5* | -5.4 | -2.0 | 92.6* | 4.0 | 23.4* | -4.0
CCOC(=O)c1cnc(-n2[nH]c(C)c(Cc3ccccc3)c2=O)[nH]c1=O | 0.1 | 27.5* | 2.9 | -3.6 | 2.0 | -1.3 | 14.7 | -4.2
CCOCC(=O)Nc1ccccc1C(=O)O | 2.1 | -1.6 | -1.2 | -0.3 | -0.3 | -5.1 | . | .
SMILES | PP5 primary | PP1 counter | Granule exo inh | IDE inh | SKKanGAS inh | IDE cell activ | PP1 confirm | PP5 inh counter
COc1ccc(NC(=O)/C(C#N)=C\c2ccc(Br)o2)cc1 | -1.2 | 5.4 | -3.0 | 0.0 | -7.2 | 4.4 | . | .
C=CCn1cc(/C=N/Nc2nc3ccccc3[nH]2)c2ccccc21 | -1.6 | 21.6* | 1.9 | -5.9 | 37.9 | 4.8 | 30.1* | 4.4
CC(C)c1ccc(C(C)NC(=S)NC2CCCCC2)cc1 (stereo not given) | . | . | -2.6 | . | 37.6 | -3.3 | . | .
O=C(CNC(=O)C1COc2ccccc2O1)N/N=C\c1ccc(Br)cc1 (stereo not given) | 5.9 | 1.2 | -1.1 | 3.0 | -3.6 | 2.8 | . | .
CC(Oc1cccc(Cl)c1)C(=O)Nc1nc(-c2ccccn2)cs1 (stereo not given) | 7.1 | 29.6* | 2.8 | 5.9 | -3.6 | 0.2 | 35.5* | 2.1
O=C(O)c1ccc(COc2ccccc2/C=C2/NC(=O)N(c3cccc(Cl)c3)C2=O)cc1 | 0.8 | 38.3* | 0.9 | 0.4 | 23.2 | 5.8 | 34.7* | 2.4
O=C(NCCN1CCOCC1)/C(=C/c1ccc(Cl)cc1)NC(=O)c1ccccc1 | 2.1 | -5.5 | 2.8 | 4.5 | -6.5 | 0.4 | . | .
O=C(c1ccc2c(c1)CCC2)N1CCN(Cc2ccccc2)CC1 | . | . | 1.1 | . | . | . | . | .
COc1ccc(-c2ccc3c(N)c(C(=O)c4cccc(OC)c4)sc3n2)cc1 | 6.9 | 29.8* | 1.6 | 12.7 | 3.8 | -9.6 | 25.5* | -3.4
COc1ccc(C(=O)NCC(=O)Nc2ccc(-c3ccccc3)cc2)cc1 | -1.9 | 19.8* | -7.5 | -1.1 | -7.4 | -1.1 | 32.7* | -2.9
O=C(O)C1C2CCC(O2)C1C(=O)NCc1ccccc1Br (stereo not given) | 34.1* | 16.9* | -1.3 | 1.0 | 2.1 | -1.1 | 10.1 | 17.3*
CC1(C)Cc2c(C#N)c(N3CCN(C(=O)c4ccco4)CC3)nc(-c3ccco3)c2CS1 | 6.0 | 19.3* | -0.7 | 7.7 | 12.6 | 4.1 | 2.9 | -2.6
COc1ccccc1N(CC(=O)NCc1ccccc1)C(=O)CCC(=O)Nc1nccs1 | 2.0 | 1.3 | 1.4 | -0.1 | -3.0 | 1.7 | . | .
CC1CCN(C(=O)C2CCCN2S(=O)(=O)c2ccc(Cl)cc2)CC1 (stereo not given) | 0.3 | -1.1 | 1.7 | -0.3 | 0.1 | -0.6 | . | .
CCOC(=O)C1(C)C=C(Nc2ccccc2)C(=O)N1c1ccccc1 (stereo not given) | 0.9 | 29.1* | -16.5 | 2.7 | 0.9 | 2.3 | 0.8 | -2.4
CC(C)(C)c1ccc2c(c1)OC(C(=O)N/N=C\c1ccncc1)CO2 (stereo not given) | 0.7 | -1.4 | 3.7 | 10.9 | -19.5 | 2.1 | . | .
COc1ccc(Oc2nc(-c3ccccn3)ncc2OC)cc1 | 2.9 | 21.5* | -0.1 | 1.9 | 53.8* | 2.2 | 32.2* | 3.1
Cc1cccc(OCC(=O)OC(C)C(=O)Nc2ccc(Cl)cn2)c1 (stereo not given) | 0.2 | -4.9 | 3.6 | 3.6 | 10.8 | -1.0 | . | .
COc1cc(/C=C2\SC(=O)N(CC(=O)Nc3ccc(C)cc3)C2=O)cc(Cl)c1OCC(=O)O | -0.2 | 42.8* | -10.2 | 3.3 | 18.9 | -8.7 | 45.9* | -4.5

Source: PubChem
